Potency and affinity values are given separately.
Tests used:
Staphylococcus aureus = conditions: Concentration 32 ug.mL-1;; ASSAY_TEST Inhibition of Bacterial Growth; detection method Absorption (OD600); MEDIA CAMHB; plate type 384well; NBS; CORNING #3640; time 18 hr
Escherichia coli = conditions: Concentration 32 ug.mL-1;; ASSAY_TEST Inhibition of Bacterial Growth; detection method Absorption (OD600); MEDIA CAMHB; plate type 384well; NBS; CORNING #3640; time 18 hr

Row | Compound | Inhibition (Staphylococcus aureus) [%] | Inhibition (Escherichia coli) [%]
1 | COc1ccc(-n2ccn3c(=O)n(Cc4ccccc4Cl)nc3c2=O)cc1Cl | 3.32 | 3.28
2 | COc1ccc(CNC(=O)CCc2nnc3c(N4CCCCC4)nc4ccccc4n23)cc1OC | 16.6 | 2.89
3 | COc1cccc(-n2ccn3c(SCC(=O)Nc4ccc(F)cc4F)nnc3c2=O)c1 | 12.12 | -6.2
4 | Cc1ccc(NC(=O)Cn2c(=O)c3nnc(C(C)C)n3c3ccccc32)cc1F | 13.81 | 1.95
5 | CCc1ccccc1Sc1nccn2c(=O)n(CC(=O)N3CCN(c4ccc(F)cc4)CC3)nc12 | 2.23 | -2.15
6 | CCOC(=O)c1ccc(NC(=O)Cn2nc3c4cc(-c5ccc(Cl)cc5)nn4ccn3c2=O)cc1 | 1.13 | -5.39
7 | Cc1ccc(C)c(CN(c2ccc(F)c(F)c2)S(=O)(=O)c2cccn3cnnc23)c1 | 5.14 | 0.2
8 | Cc1cccc(Sc2nccn3c(=O)n(CC(=O)Nc4ccc(Br)cc4C)nc23)c1 | 8.48 | -5.33
9 | O=C(Cn1nc2c(N3CCSCC3)nc3ccccc3n2c1=O)Nc1ccc(Br)cc1 | -2.29 | -4.32
10 | COc1ccc(C(=O)CSc2nnc3c(=O)n(-c4ccc(F)c(F)c4)ccn23)cc1 | 14.04 | -0.82
11 | COc1ccc(Cl)cc1NC(=O)CSc1nc2ccccc2n2c(C(C)C)nnc12 | -6.36 | -1.47
12 | COc1cc(NC(=O)C(C)Sc2nnc3c(=O)n(-c4cccc(OC)c4)ccn23)cc(OC)c1 (stereo unspecified) | -2.41 | -14.15
13 | CN(C)C(=O)CSc1nnc2c(=O)n(-c3ccc(F)cc3)ccn12 | 8.32 | 0.14
14 | O=c1c2sccc2n2c(=O)n(Cc3cccc(F)c3)nc2n1Cc1cccs1 | -6.6 | -12.16
15 | CCCCOc1ccc(-c2cc3c4nnc(SCC(=O)NCc5ccccc5)n4ccn3n2)cc1 | -2.73 | -6.82
16 | O=C(Cn1nc2c3cc(-c4ccc(Cl)cc4)nn3ccn2c1=O)NC1CCCC1 | -0.6 | -3.32
17 | Cc1cc(C)c(NC(=O)Cn2nc3c(SC4CCCCC4)nccn3c2=O)c(C)c1 | 12.7 | -1.77

Row | Compound | Inhibition (Staphylococcus aureus) [%] | Inhibition (Escherichia coli) [%]
18 | CC(C)NC(=O)CCn1c(=O)c2ccccc2n2c(=O)n(CC#N)nc12 | -1.98 | 0.48
19 | Cc1cccc(N(Cc2cccc(F)c2)S(=O)(=O)c2cccn3c(C)nnc23)c1 | 20.9 | -1.19
20 | COc1ccc(NC(=O)Cn2nc3ccc(Sc4ccccc4)nn3c2=O)cc1 | 7.63 | -10.85
21 | Cc1oc(-c2ccc(OC(C)C)cc2)nc1CSc1nc2ccccc2n2c(C(C)C)nnc12 | -4.43 | -16.17
22 | CC(C)CCn1c(=O)c2ccc(C(=O)NC3CCCC3)cc2n2c(=O)n(CC#N)nc12 | 11.46 | 0.05
23 | COc1cccc(-c2noc(Cn3nc4ccc(-c5ccccc5)nn4c3=O)n2)c1OC | 13.66 | -2.67
24 | Cc1cc(C)cc(N(Cc2cc(F)cc(F)c2)S(=O)(=O)c2cccn3c(C)nnc23)c1 | 9.54 | -1.86
25 | Cc1cc(C)cc(N(Cc2ccc(F)cc2)S(=O)(=O)c2cccn3cnnc23)c1 | -4.06 | -5.96
26 | Cc1ccc2c(c1)N(C(=O)Cn1nc3ccc(SC(C)(C)C)nn3c1=O)CCO2 | 10.2 | -0.14
27 | COc1cccc(-n2ccn3c(SCC(=O)NCc4ccco4)nnc3c2=O)c1 | 13.02 | -1.73
28 | CCc1ccccc1Sc1nccn2c(=O)n(CC(=O)NCc3cccs3)nc12 | 6.5 | -12.39
29 | O=C(CSc1nc2ccccc2n2cnnc12)Nc1ccc2c(c1)OCCO2 | 6.86 | 5.63
30 | Cc1ccc(-c2ccc3nn(CC(=O)Nc4ccc(Br)cc4F)c(=O)n3n2)cc1 | 3.77 | -3
31 | Cc1ccc(Oc2nccn3c(=O)n(CC(=O)N4CCN(c5ccc(F)cc5)CC4)nc23)cc1 | 10.18 | 1.45
32 | Cc1ccc(C)c(NC(=O)Cn2nc3cc(C)nc(Nc4ccc(F)cc4)n3c2=O)c1 | -0.57 | -5.84
33 | CCc1nnc2c(S(=O)(=O)N(Cc3cc(F)cc(F)c3)c3cccc(F)c3)cccn12 | 2.06 | -5.05
